Among all 310,000 compounds or so, about 14,000 (4.5%) showed an effect of 50% or more. The effect is printed as a negative number. Many of the other results were omitted from the sample, so strong results are more common in it than they were.
Each molecule was assayed against human ether-à-go-go-related gene (hERG) potassium channel (human, UniProt Q12809) (assay: primary screen, population patch clamp on CHO cells stably expressing hERG; higher = less effect of the substance).
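Note: peak tail current of the secondary pulse compared with the same well before compound.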

human ether-à-go-go-related gene (hERG) potassium channel, sequence (Q12809 whole entry, looked up): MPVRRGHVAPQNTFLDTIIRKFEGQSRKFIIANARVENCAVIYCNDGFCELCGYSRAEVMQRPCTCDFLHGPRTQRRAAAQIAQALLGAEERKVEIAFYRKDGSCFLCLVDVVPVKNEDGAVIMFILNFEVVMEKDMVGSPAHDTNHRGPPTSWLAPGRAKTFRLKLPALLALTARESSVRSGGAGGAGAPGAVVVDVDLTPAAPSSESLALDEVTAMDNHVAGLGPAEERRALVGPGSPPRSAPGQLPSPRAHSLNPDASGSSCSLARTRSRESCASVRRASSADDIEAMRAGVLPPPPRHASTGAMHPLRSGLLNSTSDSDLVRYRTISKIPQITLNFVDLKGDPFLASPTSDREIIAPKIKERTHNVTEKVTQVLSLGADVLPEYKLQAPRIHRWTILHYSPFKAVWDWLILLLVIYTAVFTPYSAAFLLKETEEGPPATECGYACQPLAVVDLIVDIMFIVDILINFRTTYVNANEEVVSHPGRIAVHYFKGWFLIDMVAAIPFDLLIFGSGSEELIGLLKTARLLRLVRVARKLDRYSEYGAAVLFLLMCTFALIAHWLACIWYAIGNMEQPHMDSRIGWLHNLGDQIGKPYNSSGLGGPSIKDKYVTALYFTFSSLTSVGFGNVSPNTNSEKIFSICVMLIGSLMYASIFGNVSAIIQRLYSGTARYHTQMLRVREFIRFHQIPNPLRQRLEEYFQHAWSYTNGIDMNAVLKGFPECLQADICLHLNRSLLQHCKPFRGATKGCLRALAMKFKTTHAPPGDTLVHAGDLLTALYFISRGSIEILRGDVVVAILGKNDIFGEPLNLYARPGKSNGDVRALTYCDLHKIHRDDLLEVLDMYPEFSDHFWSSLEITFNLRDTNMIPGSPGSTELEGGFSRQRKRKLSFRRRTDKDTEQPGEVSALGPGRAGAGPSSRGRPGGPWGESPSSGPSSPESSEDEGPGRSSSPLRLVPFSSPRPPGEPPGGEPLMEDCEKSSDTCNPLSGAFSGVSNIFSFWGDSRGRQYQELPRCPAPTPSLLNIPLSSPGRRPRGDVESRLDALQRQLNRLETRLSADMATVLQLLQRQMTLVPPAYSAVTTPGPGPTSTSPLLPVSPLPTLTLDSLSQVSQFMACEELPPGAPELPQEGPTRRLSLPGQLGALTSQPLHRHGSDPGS

SMILES	hERG current change (%, negative = inhibition) at 10uM [%]
NC(=O)c1ccsc1NC(=O)c1coc2ccccc2c1=O	-2.56
COC(=O)C1=C(CCc2ccccc2)NC(=O)NC1c1ccc(Cl)cc1 (stereo not shown)	-9.59
Cc1ccc(C(=O)Oc2ccc(C(=S)N3CCOCC3)cc2)cc1	-7.84
COc1cc(/C=C/c2noc(-c3ccccc3O)n2)cc(OC)c1OC	9.26
CCOC(=O)C1=C(C)N(C)C(=S)NC1c1ccc(Cl)cc1 (stereo not shown)	-21.5
CN(CCCC(=O)NCc1ccc2c(c1)OCO2)S(=O)(=O)c1ccc([N+](=O)[O-])cc1	-68.1
COc1ccc(C2CC(c3cccs3)=NN2C(=O)CSc2nc(=O)n3ccccc3n2)cc1 (stereo not shown)	-57.5
Cc1ccc(S(=O)(=O)CCC(=O)c2ccc(F)cc2)cc1	8.7
O=C(C1Cc2ccccc2CN1S(=O)(=O)c1ccc(F)cc1)N1CCCCC1 (stereo not shown)	-13.2
Fc1cccc(F)c1/C=N/NC(=S)Nc1cccnc1	-14.3
CC1(C)OC(=O)C(=NNc2ccccc2[N+](=O)[O-])C(=O)O1	24.3
COc1ccc(/C(C)=N\n2cnnc2)cc1	6.86
COC(=NC1CCCC1)C(O)c1c[nH]c2ccccc12 (stereo not shown)	-1.61
COc1cc(/C=C(\C#N)C(=O)NCC2CCCO2)ccc1OCC(N)=O (stereo not shown)	28.7
O=C(Nc1ccccc1N1CCCC1)c1ccc(N2CCCC2=O)cc1	-22.1
O=C(CN1CCCCC1)Nc1c2c(nc3ccccc13)N(c1ccccc1)CC2.O=C(O)C(=O)O	3.12
COc1ccccc1C(CNC(=O)c1cccc(NS(=O)(=O)c2ccc(Br)cc2)c1)N(C)C (stereo not shown)	-51.7
O=S1(=O)c2cccc3cccc(c23)N1Cc1ccc(-c2nnco2)cc1	7.2
CCCCCC(=O)NNC(=O)c1c(O)c2ccccc2n(CC)c1=O	-13.5
O=C(COc1ccc2c(-c3ccccc3)cc(=O)oc2c1)NCCCn1ccnc1	-48.7
CCCOc1ccc(C2c3c(oc4cc(C)c(C)cc4c3=O)C(=O)N2CCCN(C)C)cc1OCC (stereo not shown)	7.65
Cc1[nH]c2ccccc2c1/C=N/NC(=O)CNC(=O)c1ccccc1	-9.38

SMILES	hERG current change (%, negative = inhibition) at 10uM [%]
CCCOc1ccc2oc(=O)c3c(c2c1)CCCN3C(=O)CN1CCN(c2ncccn2)CC1	-70.1
COc1ccc(NS(=O)(=O)c2cccc(C(=O)NC3CCN(Cc4ccccc4)CC3)c2)cc1	-46.7
N#Cc1cccnc1N1CCN(C(=O)c2cccs2)CC1	-1.7
CC(C)OCCCNC(=O)c1cccs1	-9.39
COc1ccc(C(=O)C2CCCN(C(=O)c3ccoc3C)C2)cc1F (stereo not shown)	-6.04
COc1cccc(CN(C)C(=O)c2cccc(OC3CCN(C4CCCC4)CC3)c2)c1	-55.1
COCCCNC(=O)CCc1nc2cccnc2n1Cc1ccccc1	-29.8
Cc1ccc(-c2nn(-c3ccc(F)cc3)cc2C(=O)N2CCN(C3CCS(=O)(=O)C3)CC2)cc1 (stereo not shown)	-61.6
CCS(=O)(=O)N1CCC(C(=O)NCCCN2CCN(c3ccccc3F)CC2)CC1	-16.3
COc1ccc(CCNC(=O)c2ccc(-c3ccc([N+](=O)[O-])cc3)o2)cc1OC	-60.7
CCn1c(SCC(=O)N2CCc3ccccc32)nnc1-c1c[nH]c2ccccc12	11.8
COc1ccc(C(=O)N2CCN(C(=O)c3ccc(-c4ccccc4)cc3)CC2)cc1OC	-43.6
CCOC(=O)c1[nH]c(C)c(C(=O)OCC(=O)N(Cc2ccccc2)C(C)C)c1C	-15.8
CC1(C)CC(=O)N(CC(=O)O)c2ccccc2S1(=O)=O	3.52
COc1ccc(C(c2nnnn2CCc2ccccc2)N2CCN(C3CCCC3)CC2)cc1OC.Cl (stereo not shown)	-64.3
CCOC(=O)c1ccc(/[N+]([O-])=C/c2ccccc2)cc1	0.217
CC(Oc1ccc(Br)cc1)C(=O)Nc1ccc(S(=O)(=O)N(C)C2CCN(C)CC2)cc1 (stereo not shown)	-26.7
CC(C)CCc1noc(CN2CCC(C(=O)N3CCOCC3)CC2)n1	-6.13
Cc1ccc(S(=O)(=O)N(C)C)cc1NC(=O)CSc1nc2ccccc2[nH]1	-29.4
O=C(CNCC1CCCO1)Nc1ccccc1N1CCCCCC1.O=C(O)C(=O)O (stereo not shown)	-6.51
COc1cc(NC2c3ccccc3C(=O)N2Cc2ccccc2Cl)cc(OC)c1OC (stereo not shown)	-0.846
